# Data: PubChem BioAssay (EPA / NIEHS)
# Where “and” joins values, the source holds several entries; their conditions need not be identical. Equal values may be shown once. Records with an inconclusive call do not appear. Some structures have more than one record in an assay (separate samples or runs), and their calls can disagree. Calls of active or inactive are those of the source. The calls were made as follows, unless noted: active = hit-call score of the fitted dose curve at least 0.9, where 1 is the maximum; inconclusive = response in the unintended direction; inactive = score below 0.9.
# Columns and labels:
# [1] = biological target: human CYP2C8, CYP2C8 (gene 1558) (UniProt P10632); experiment: NVS_ADME_hCYP2C8: NovaScreen (NVS) CYP450-related Enzyme Activity (ADME) Assay for human CYP2C8 (AID 2283104; active = hit-call score of the fitted dose curve at least 0.9, where 1 is the maximum; inactive = score below 0.9)
# How it was run: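 Fluorescence readout of substrate turnover by recombinant CYP2C8 after 0.5 h, baseline acetonitrile. Single-concentration duplicate screen at 10 uM preceded singleton concentration series (max 20 uM) for compounds passing the inhibition threshold.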
# rat CYP2B1, gene 24300 = experiment: NVS_ADME_rCYP2B1: NovaScreen (NVS) CYP450-related Enzyme Activity (ADME) Assay for rat CYP2B1 (AID 2283117)
# How it was run: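 Cell-free fluorescence enzyme assay, recombinant rat CYP2B1, 0.75 h after dosing. Single-concentration duplicates at 10 uM preceded concentration series (max 20 uM) for actives; acetonitrile as negative-control baseline.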
# [2] = biological target: rat CYP2C12, Cyp2c12 (gene 25011) (UniProt P11510); experiment: NVS_ADME_rCYP2C12: NovaScreen (NVS) CYP450-related Enzyme Activity (ADME) Assay for rat CYP2C12 (AID 2283119)
# How it was run: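 Fluorescent-substrate turnover by recombinant rat CYP2C12, measured at 0.5 h, normalized to acetonitrile vehicle. Chemicals screened first at a single 10 uM concentration in duplicate, with concentration series for actives.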
# [3] = biological target: rat CYP2D1, Cyp2d1 (gene 266684) (UniProt P10633); experiment: NVS_ADME_rCYP2D1: NovaScreen (NVS) CYP450-related Enzyme Activity (ADME) Assay for rat CYP2D1 (AID 2283122)
# How it was run: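 Rat CYP2D1 enzyme activity measured by fluorescence intensity in a cell-free format, 0.75 h post-dosing, acetonitrile as negative control. Screening at 10 uM in duplicate, with actives followed in concentration series up to 20 uM.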
# [4] = biological target: human Matrix Metalloproteinase-1 (MMP1), MMP1 (gene 4312) (UniProt P03956); experiment: NVS_ENZ_hMMP1: NovaScreen (NVS) Enzymatic Assay for human Matrix Metalloproteinase-1 (MMP1) (AID 2283181)
# How it was run: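 Cell-free fluorescent substrate assay of human MMP1, read after 1 h. A single 25 uM duplicate screen was followed by concentration series to a maximum of 50 uM for actives meeting threshold; inhibition analysed against DMSO baseline.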
# [5] = biological target: Norway rat Vesicular Monoamine Transporter (VMAT2), neurotransmitter transporter, Slc18a2 (gene 25549) (UniProt Q01827); experiment: NVS_TR_rVMAT2: NovaScreen (NVS) Transporter Assay for Norway rat Vesicular Monoamine Transporter (VMAT2), neurotransmitter transporter (AID 2283376);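 also: actives lower the bound radioligand signal below the DMSO level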
# How it was run: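 Binding endpoint from rat forebrain tissue, cell-free; 1 h incubation; filtered radioligand counted; 25 uM duplicate primary then dose series; DMSO negative control.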
# [6] = biological target: Cellular tumor antigen p53 (Homo sapiens) (UniProt P04637); experiment: TOX21_p53_BLA_p2_ratio: Tox21 HCT-116 p53 Agonism Beta-lactamase Assay, Ratio, Phase 2 (AID 2283592)
# How it was run: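 Cleaved-to-uncleaved substrate ratio (460 vs 530 nm) measured in HCT116 cells with an inducible beta-lactamase reporter linked to p53 activity. Compounds incubated 16 h at 37C before 2 h room-temperature CCF4-AM loading.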
# [7] = biological target: Cellular tumor antigen p53 (Homo sapiens) (UniProt P04637); experiment: TOX21_p53_BLA_p3_ratio: Tox21 HCT-116 p53 Agonism Beta-lactamase Assay, Ratio, Phase 3 (AID 2283596)
# How it was run: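 Cells were seeded at 4000/well, rested 5 h at 37C, then dosed with DMSO compound solutions (217-fold dilution) for 16 h. CCF4-AM substrate was loaded for 2 h at room temperature, and the 460/530 nm emission ratio was fitted for gain of signal versus DMSO.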
# [8] = biological target: Cellular tumor antigen p53 (Homo sapiens) (UniProt P04637); experiment: TOX21_p53_BLA_p5_ratio: Tox21 HCT-116 p53 Agonism Beta-lactamase Assay, Ratio, Phase 5 (AID 2283599)
# How it was run: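 HCT-116 cells carrying a p53-inducible beta-lactamase reporter were seeded at 4000 cells/well and dosed after 5 h with compound in DMSO (217-fold dilution). After 16 h at 37C, CCF4-AM substrate was added for 2 h, and the 460/530 nm emission ratio was scored as gain-of-signal versus DMSO.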
# [9] = biological target: Cellular tumor antigen p53 (Homo sapiens) (UniProt P04637); experiment: TOX21_p53_BLA_p4_ratio: Tox21 HCT-116 p53 Agonism Beta-lactamase Assay, Ratio, Phase 4 (AID 2283601)
# How it was run: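 HCT116 cells carrying an inducible beta-lactamase reporter were plated at 4000 cells/well, rested 5 h, then exposed to compounds in DMSO (217-fold dilution) for 16 h at 37C. CCF4-AM substrate was loaded 2 h at room temperature; 460/530 nm emission ratio scored gain-of-signal versus DMSO.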
# [10] = CCTE_Harrill_HTTr_Apoptosis_PRF_DMEM_12hr: (Pilot) CCTE's 12-hour Apoptosis Assessment for the High-Throughput Transcriptomics (HTTr) Platform, in MCF-7 cells cultured in phenol red-free DMEM + 10% charcoal-stripped fetal bovine serum, Harrill Lab (AID 2283985; active = hit-call score of the fitted dose curve at least 0.9, where 1 is the maximum; inactive = score below 0.9)
# How it was run: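 Caspase-3/7 activity by CellEvent Green high content imaging after 12 h compound exposure (eight concentrations) in MCF-7 grown in phenol red-free DMEM plus 10% charcoal-stripped serum; DMSO as baseline.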
# [11] = tested on: rat Monoamine Oxidase, MAO-A, Central (MAOAC), gene 29253; experiment: NVS_ENZ_rMAOAC: NovaScreen (NVS) Enzymatic Assay for rat Monoamine Oxidase, MAO-A, Central (MAOAC) (AID 2283243);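 also: potency refers to inhibition seen as signal drop below DMSO baseline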
# How it was run: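 Single-concentration duplicate testing at 25 uM, then concentration-response for actives, in a lysate-based radiodetection MAO-A activity assay from rat brain. Enzyme activity measured 1.5 hours post-dosing; DMSO served as negative control and baseline.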
# [12] = biological target: Androgen receptor (Homo sapiens) (UniProt P10275); experiment: ATG_AR_TRANS: Attagene TRANS-FACTORIAL HepG2 Assay for human Androgen Receptor (AR) (AID 2282973); conditions: HepG2 Attagene TRANS-FACTORIAL AR reporter transcription
# How it was run: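 Transfected HepG2, 24 h treatment, chimeric NR-Gal4 driving GAL4-UAS reporters. mRNA induction by RT-PCR/capillary electrophoresis fluorescence; DMSO as negative control and baseline.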
# [13] = Tanguay_ZF_120hpf_MUSC: Oregon State University Tanguay Lab 120 Hour Post-fertilization zebrafish Assay for Muscle Malformation (AID 2284401; active = hit-call score of the fitted dose curve at least 0.9, where 1 is the maximum; inactive = score below 0.9)
# How it was run: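 Scored as a binary brightfield endpoint at 120 hpf, fitted versus DMSO. Single dechorionated wild-type (Tropical 5D) zebrafish embryos per well, statically exposed at 28C from 6 hpf onward with final DMSO 0.64%.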
# Androgen receptor (Homo sapiens), sequence (P10275 whole entry, looked up, the tested form may be a part): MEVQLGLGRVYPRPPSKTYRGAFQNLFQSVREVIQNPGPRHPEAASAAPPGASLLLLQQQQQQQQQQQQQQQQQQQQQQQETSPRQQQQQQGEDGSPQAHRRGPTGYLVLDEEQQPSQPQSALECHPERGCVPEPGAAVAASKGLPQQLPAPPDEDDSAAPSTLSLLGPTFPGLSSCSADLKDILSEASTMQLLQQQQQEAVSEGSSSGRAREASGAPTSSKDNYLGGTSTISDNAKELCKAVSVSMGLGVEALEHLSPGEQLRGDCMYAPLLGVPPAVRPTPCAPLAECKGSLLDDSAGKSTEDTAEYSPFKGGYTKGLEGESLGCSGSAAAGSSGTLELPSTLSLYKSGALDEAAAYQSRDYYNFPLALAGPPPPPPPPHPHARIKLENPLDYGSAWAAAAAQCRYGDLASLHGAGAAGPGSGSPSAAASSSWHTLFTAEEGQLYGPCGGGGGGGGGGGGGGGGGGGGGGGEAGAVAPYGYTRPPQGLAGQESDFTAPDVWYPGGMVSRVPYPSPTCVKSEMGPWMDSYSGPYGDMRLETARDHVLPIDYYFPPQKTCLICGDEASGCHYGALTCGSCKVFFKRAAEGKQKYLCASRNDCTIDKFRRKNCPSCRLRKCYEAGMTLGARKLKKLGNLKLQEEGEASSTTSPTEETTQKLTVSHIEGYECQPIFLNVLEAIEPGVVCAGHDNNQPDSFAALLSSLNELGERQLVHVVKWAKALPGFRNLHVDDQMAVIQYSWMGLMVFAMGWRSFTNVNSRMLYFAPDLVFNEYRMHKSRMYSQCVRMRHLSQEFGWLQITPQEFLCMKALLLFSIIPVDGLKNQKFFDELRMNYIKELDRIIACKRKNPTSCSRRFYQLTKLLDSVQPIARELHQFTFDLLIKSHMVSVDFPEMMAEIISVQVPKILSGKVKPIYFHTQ
# Cellular tumor antigen p53 (Homo sapiens), sequence (P04637 whole entry, looked up): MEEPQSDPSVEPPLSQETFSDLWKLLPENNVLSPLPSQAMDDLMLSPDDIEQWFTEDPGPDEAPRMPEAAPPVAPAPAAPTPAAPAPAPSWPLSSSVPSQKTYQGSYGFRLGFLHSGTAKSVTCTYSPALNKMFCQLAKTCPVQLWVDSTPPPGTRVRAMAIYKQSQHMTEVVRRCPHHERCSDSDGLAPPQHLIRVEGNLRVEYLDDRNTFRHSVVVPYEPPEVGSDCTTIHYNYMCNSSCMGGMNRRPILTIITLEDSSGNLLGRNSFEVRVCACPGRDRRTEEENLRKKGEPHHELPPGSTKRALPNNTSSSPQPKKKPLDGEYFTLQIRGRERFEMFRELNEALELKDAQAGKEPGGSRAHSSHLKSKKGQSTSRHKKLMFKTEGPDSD
# Norway rat Vesicular Monoamine Transporter (VMAT2), neurotransmitter transporter, Slc18a2 (gene 25549), sequence (Q01827 whole entry, looked up): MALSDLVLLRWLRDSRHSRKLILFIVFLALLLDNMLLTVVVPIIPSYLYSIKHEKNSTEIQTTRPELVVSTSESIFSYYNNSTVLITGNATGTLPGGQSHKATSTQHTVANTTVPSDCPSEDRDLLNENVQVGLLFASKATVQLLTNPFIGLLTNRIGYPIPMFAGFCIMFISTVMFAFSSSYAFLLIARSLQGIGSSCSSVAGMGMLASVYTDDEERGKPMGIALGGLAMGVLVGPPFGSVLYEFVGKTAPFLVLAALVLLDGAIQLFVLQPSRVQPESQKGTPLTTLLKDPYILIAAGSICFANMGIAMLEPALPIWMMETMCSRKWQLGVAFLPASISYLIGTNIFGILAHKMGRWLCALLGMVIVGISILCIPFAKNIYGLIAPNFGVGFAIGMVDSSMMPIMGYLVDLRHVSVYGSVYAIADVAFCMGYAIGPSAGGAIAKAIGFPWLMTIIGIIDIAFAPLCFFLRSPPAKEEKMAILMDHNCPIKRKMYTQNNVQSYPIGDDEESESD
# rat CYP2C12, Cyp2c12 (gene 25011), sequence (P11510 whole entry, looked up): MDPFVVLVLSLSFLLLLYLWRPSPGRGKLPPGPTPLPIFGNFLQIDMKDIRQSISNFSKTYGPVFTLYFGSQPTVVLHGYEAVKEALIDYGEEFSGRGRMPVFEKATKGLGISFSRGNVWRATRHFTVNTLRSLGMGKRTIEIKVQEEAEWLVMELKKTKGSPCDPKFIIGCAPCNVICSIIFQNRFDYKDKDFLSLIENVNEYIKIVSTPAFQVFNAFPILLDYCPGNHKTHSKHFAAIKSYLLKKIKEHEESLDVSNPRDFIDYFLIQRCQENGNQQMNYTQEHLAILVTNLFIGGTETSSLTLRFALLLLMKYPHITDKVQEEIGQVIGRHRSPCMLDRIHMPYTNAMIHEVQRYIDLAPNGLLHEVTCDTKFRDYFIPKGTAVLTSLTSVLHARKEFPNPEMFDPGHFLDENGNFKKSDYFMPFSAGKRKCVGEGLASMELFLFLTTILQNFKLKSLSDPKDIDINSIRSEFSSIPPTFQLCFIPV
# rat CYP2D1, Cyp2d1 (gene 266684), sequence (P10633 whole entry, looked up): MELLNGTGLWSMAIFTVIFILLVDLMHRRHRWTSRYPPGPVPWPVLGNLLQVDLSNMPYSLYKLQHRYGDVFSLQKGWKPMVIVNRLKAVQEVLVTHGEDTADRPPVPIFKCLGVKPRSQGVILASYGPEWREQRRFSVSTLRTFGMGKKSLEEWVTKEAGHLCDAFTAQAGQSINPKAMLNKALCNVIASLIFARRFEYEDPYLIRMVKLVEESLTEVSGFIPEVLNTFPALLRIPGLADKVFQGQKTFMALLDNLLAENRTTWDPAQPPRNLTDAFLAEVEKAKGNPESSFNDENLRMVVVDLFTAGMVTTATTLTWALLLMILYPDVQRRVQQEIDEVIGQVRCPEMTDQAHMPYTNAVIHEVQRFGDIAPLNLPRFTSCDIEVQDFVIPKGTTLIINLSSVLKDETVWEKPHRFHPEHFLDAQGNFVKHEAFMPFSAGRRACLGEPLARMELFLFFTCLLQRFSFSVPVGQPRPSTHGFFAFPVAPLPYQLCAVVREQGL
# human Matrix Metalloproteinase-1 (MMP1), MMP1 (gene 4312), sequence (P03956 whole entry, looked up): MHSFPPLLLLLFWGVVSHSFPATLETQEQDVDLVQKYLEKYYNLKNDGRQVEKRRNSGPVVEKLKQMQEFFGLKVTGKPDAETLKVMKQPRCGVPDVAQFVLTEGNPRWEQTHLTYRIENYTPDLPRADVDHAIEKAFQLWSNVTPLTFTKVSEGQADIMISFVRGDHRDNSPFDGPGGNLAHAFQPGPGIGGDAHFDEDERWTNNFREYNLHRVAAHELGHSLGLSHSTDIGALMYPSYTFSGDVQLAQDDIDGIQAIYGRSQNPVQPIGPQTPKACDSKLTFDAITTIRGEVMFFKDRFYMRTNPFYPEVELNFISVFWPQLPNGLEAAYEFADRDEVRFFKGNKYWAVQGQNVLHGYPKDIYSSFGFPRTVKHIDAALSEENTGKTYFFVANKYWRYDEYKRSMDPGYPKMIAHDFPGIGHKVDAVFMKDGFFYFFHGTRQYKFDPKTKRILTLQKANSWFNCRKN
# human CYP2C8, CYP2C8 (gene 1558), sequence (P10632 whole entry, looked up): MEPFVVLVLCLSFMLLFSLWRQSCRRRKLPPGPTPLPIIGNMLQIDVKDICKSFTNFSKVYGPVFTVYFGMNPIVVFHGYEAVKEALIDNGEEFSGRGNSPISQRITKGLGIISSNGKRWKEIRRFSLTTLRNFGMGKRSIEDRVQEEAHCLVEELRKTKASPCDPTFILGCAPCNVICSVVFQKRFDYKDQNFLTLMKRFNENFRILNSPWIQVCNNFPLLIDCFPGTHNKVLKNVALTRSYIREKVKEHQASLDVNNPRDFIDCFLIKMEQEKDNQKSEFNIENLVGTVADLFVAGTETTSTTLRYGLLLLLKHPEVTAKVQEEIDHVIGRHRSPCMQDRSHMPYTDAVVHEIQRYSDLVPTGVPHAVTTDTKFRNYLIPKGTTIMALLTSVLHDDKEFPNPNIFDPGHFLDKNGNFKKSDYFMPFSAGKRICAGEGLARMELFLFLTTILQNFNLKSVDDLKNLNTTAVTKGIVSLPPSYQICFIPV
compound,measurement,setting,value
C=CCOC(Cn1ccnc1)c1ccc(Cl)cc1Cl (stereo not drawn),AC50,[1],6.22 µM (active)
same,AC50,"rat CYP2B1, gene 24300",10.8 nM (active)
same,AC50,[2],2.13 µM (active)
same,AC50,[3],3.58 µM (active)
same,AC50,[4],14 µM (active)
same,AC50,[5],12 µM (active)
same,AC50,[6],76.1 µM (active) and 72.5 µM (active)
same,outcome,[6],inactive
same,AC50,[7],83 µM (active) and 73.3 µM (active)
same,outcome,[7],inactive
same,AC50,[8],79.4 µM (active) and 77.2 µM (active)
same,outcome,[8],inactive
same,AC50,[9],80.8 µM (active) and 83.9 µM (active)
same,outcome,[9],inactive
same,outcome,[10],inactive
C#C[C@]1(O)CC[C@H]2[C@@H]3CCc4cc(O)ccc4[C@H]3CC[C@@]21C,AC50,"rat CYP2B1, gene 24300",2.5 µM (active) and 4.16 µM (active) and 1.77 µM (active)
same,outcome,[11],inactive
O=S(=O)(O)CCC(F)(F)C(F)(F)C(F)(F)C(F)(F)F,outcome,[12],inactive
same,outcome,[13],inactive
NC(=O)C(F)(F)C(F)(F)C(F)(F)C(F)(F)C(N)=O,outcome,[12],inactive
same,outcome,[13],inactive
O=C(O)C(F)(F)C(F)(F)C(F)(F)OC(F)(C(F)(F)F)C(F)(F)F,outcome,[12],inactive
same,outcome,[13],inactive
